# Values joined by “and” are separate entries in the source; they are usually repeats but may differ in a detail not shown here. Identical values can stand only once. Records with an inconclusive call do not appear. Where a call stands in place of a potency, no number is given. Active and inactive are the calls of the source. Calls follow the shape of the dose curve; as a rule, active = well fitted inhibition curve with a large enough effect in the main read-out, with a control signal flat; inconclusive = small, poorly fitted or top-dose-only effect, or a change in a side signal; inactive = flat fitted curve, though single readings scatter.
# Biological target: Neuropeptide S receptor (Homo sapiens) (UniProt Q6W5P4)
# Assay: Confirmation Concentration-Response Assay for Antagonists of the Neuropeptide S Receptor: cAMP Signal Transduction
# Settings: CHO-NPSR cells, cAMP TR-FRET, antagonist mode; series mostly up to 22.3 µM
# Method in brief: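 LANCE TR-FRET cAMP read-out: 665/620 nm emission ratio, with the 620 nm donor channel also reported, after 2 h RT detection. Stably transfected CHO-NPSR cells got compound titrations and 100 nM NPS in stimulation reagent for 60 min at 37C. IC50 came from Hill fits.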
# Potency is read from the fitted curve at half-maximal effect.
# Sequence of Neuropeptide S receptor (Homo sapiens) (Q6W5P4 whole entry, looked up): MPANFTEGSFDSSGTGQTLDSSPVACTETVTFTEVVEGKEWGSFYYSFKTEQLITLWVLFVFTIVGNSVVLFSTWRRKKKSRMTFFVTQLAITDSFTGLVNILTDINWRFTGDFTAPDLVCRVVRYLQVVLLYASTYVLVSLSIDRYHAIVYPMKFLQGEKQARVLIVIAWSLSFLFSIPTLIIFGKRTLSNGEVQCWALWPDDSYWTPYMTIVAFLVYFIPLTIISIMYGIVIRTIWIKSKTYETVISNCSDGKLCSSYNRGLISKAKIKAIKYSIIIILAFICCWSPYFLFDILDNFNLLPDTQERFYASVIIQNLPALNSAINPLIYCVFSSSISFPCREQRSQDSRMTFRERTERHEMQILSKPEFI
row,Compound,Potency
1,Cc1ccc2nc3ccc(N4CCCCCCC4)nn3c(=O)c2c1,inactive
2,CC(C)(C)OC(=O)Nc1ncnc2c1C(c1ccccc1)c1c(ccc3ccccc13)O2 (stereo not drawn),3.55 µM (active)
3,N=C1c2ccccc2CN1c1ccc(N2CCOCC2)c(S(=O)(=O)Nc2ccc(Cl)cc2)c1,4.47 µM (active)
4,Cc1oc2c(c1C(=O)NCc1cccnc1)C(=O)c1ccccc1C2=O,inactive
5,N=c1c2c(ccn1Cc1ccccc1)Oc1ccc3ccccc3c1C2c1ccccc1 (stereo not drawn),2 µM (active)
6,Cc1cc(N/N=C/c2ccccc2[N+](=O)[O-])nc(-n2nc(C)cc2C)n1,inactive
7,Cc1ccc(-c2ccc(/C=C3\C(=O)ON=C3c3ccccc3)o2)c([N+](=O)[O-])c1,2.82 µM (active)
8,CCOc1ccc(C2c3c(ncn(-c4ccccc4)c3=N)Oc3ccc4ccccc4c32)cc1OCC (stereo not drawn),2 µM (active)
9,CC1CCCCN1S(=O)(=O)c1ccc(C(=O)Nc2sccc2C(N)=O)cc1 (stereo not drawn),12.6 µM (active) and 14.1 µM (active)
10,NC(=O)c1ccsc1NC(=O)c1ccc(S(=O)(=O)N2CCCC2)cc1,inactive
11,CCc1ccc2oc(-c3cc(N)cc(C)c3O)nc2c1,inactive
12,Cc1nn(C(=O)c2cccs2)c(N)c1-c1ccccc1,inactive
13,c1cncc(-c2nc(-c3ccco3)cs2)c1,inactive
14,Cc1nn(C)cc1/C=N/NC(=S)Nc1ccccc1,inactive
15,O=C(COC(=O)c1ccccc1C(=O)c1ccc(Cl)c([N+](=O)[O-])c1)NC1CCCCCC1,4.47 µM (active) and 8.91 µM (active)
16,N#Cc1c(-c2ccccc2)c(-c2ccccc2)nn(CC(=O)NNC(=O)Nc2ccc(Cl)c(Cl)c2)c1=O,inactive
17,COc1cccc(N2CCN(c3ncnc4c3[nH]c3ccc(F)cc34)CC2C)c1 (stereo not drawn),5.62 µM (active)
18,O=c1cc(CNCCCO)c2ccccc2[nH]1,inactive
19,CC1CCCc2sc3nc(N4CCN(CCO)CC4)n4ncnc4c3c21 (stereo not drawn),inactive

row,Compound,Potency
1,Cn1c(C(=O)NCCN2CCc3ccccc3C2)cc2c(=O)[nH]c3ccccc3c21,inactive
2,O=C(CSc1cccc[n+]1[O-])Nc1ccccc1Oc1ccccc1,inactive
3,CCOc1ccccc1NC1=CC(=O)CC(c2ccccc2)C1 (stereo not drawn),inactive
4,CCOC(=O)c1cnc(Nc2nc3ccccc3o2)nc1CSC(=S)N(CC)CC,inactive
5,CCC(Sc1ccc2nnc(-c3cccnc3)n2n1)C(=O)O (stereo not drawn),inactive
6,Cc1ccc(Nc2cc(C)nn2-c2nc(C)cc(C)n2)cc1,inactive
7,CCOC(=O)c1cnc(-n2nc(C)cc2C)nc1Nc1ccc(C)cc1,inactive
8,O=C(NCc1ccccc1)Nc1ncnc2c1C(c1ccccc1)c1c(ccc3ccccc13)O2 (stereo not drawn),2.24 µM (active)
9,O=C(c1ccccc1-c1nc2ccccc2[nH]1)N1CCCCC1,inactive
10,CCCCCN1C=CC=C/C1=C\C=C(C#N)C#N,inactive
11,O=C(/C=C/c1ccco1)NC(=S)Nc1nc(-c2ccc3ccccc3c2)cs1,3.98 µM (active)
12,N#CC(C#N)=c1ccc2c(c1)NC1(CCCCC1)N=2,inactive
13,COC(=O)c1ccc(C(=O)OC)c(NC(=O)CSc2cccc[n+]2[O-])c1,inactive
14,Nc1ncnc2c1C(c1ccccc1)c1c(ccc3ccccc13)O2 (stereo not drawn),1 µM (active)
15,COc1ccc(O)c(/C=N/Nc2nc(Nc3ccccc3)nc(-n3nc(C)cc3C)n2)c1,inactive
16,Cc1ccc(S(=O)(=O)Nc2cccc3ncccc23)s1,inactive
17,CC1=C/C(=N\NC(=S)Nc2cccnc2)CC(C)(C)C1,inactive
18,C/C(=N\NC(=S)NC1CCCCC1)c1c(F)cccc1F,inactive
19,O=C1OC(c2ccccc2)(c2ccccc2)N2CCN(C(=O)NCc3ccc(F)cc3)CC12 (stereo not drawn),0.0251 µM (active)
